Screening results deposited in PubChem BioAssay by National Center for Advancing Translational Sciences (NCATS).
DT40 TDP1 no CPT – qHTS for Inhibitors of human tyrosyl-DNA phosphodiesterase 1 (TDP1): qHTS in cells in absence of CPT | AID 686978, 2013 | 15% of 420,000 active | Potency, µM (titrated, usually from 46.2 µM), without a hit: top-dose activity change, negative = growth inhibition, most hits filed as inhibitors | DT40 Tdp1-/- hTDP1 cells, no CPT, ATP luminescence, 48 h; further: potency means the concentration at half of the fitted maximal effect; nearly all actives have a fitted effect of over 55% in size
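Chicken DT40 Tdp1-/- cells stably complemented with human TDP1 were seeded at 400 cells/well with DMSO in place of 20 nM camptothecin. After compound pinning, cells grew at least 48 hr at 37 °C; viability read by CellTiter-Glo luminescence.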
TDP1 cell CPT – growth inhibition of DT40 Tdp1-/-;hTDP1 cells with camptothecin (screen for TDP1 inhibitors). Potency, µM (series often up to 46.2 µM), for inactives: at the top dose activity change, negative = growth inhibition, usual class: inhibitors. 12% of 420,000 active. chicken DT40 Tdp1-/-;hTDP1 cells + 20 nM CPT, ATP luminescence, 48 h; further: potency means the concentration at half of the fitted maximal effect; nearly all actives have a fitted effect of over 55% in size
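Chicken DT40 Tdp1-/- cells stably complemented with human TDP1 were seeded at 400 cells/well in medium containing 20 nM camptothecin, exposed to pin-transferred compounds, and grown at 37 °C for at least 48 hr. Viability was read as ATP luminescence.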
HT1080-NT tox – kills 2HG-producing HT-1080-NT fibrosarcoma cells. 1.6% of 360,000 active. Potency, µM (highest dose often 46.1 µM), for the others: at the highest dose activity, negative = less viability, hits mostly cytotoxic. HT-1080-NT fibrosarcoma viability, CellTiter-Glo ATP luminescence, 48 h;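 further: NT is the 2HG producing partner of a matched IDH1 knockdown line; potency means the concentration at half of the fitted maximal effect; 0% = DMSO-treated cells and -100% = media-only wells without cells; nearly all actives have a fitted effect of over 55% in size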
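750 cells/well, RPMI + 5% FBS; 2 h settle, compound pin-transfer, 48 h at 37 degrees C. CellTiter-Glo 10 min RT, luminescence. Normalized to DMSO and media-only wells.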
HT1080 IDH1KD tx – kills HT-1080 cells with IDH1 knockdown. HT-1080 IDH1 knockdown viability, ATP luminescence, 48 h. Potency, µM (highest dose often 46.1 µM), for the others: top-dose activity, negative = toxicity, usual class: cytotoxic. 2% of 360,000 active. AID 686971;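 further: potency means the concentration at half of the fitted maximal effect; 0% = DMSO wells and -100% = cell-free medium wells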
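Viability of IDH1-knockdown HT-1080 fibrosarcoma cells was assessed by CellTiter-Glo after 48 h at 37 °C with titrated compound; concentration-effect curves were classified by fit quality and response size.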
ELG1 repair inh – ELG1-dependent DNA repair inhibition; HEK293T ELG1-luciferase reporter, luminescence, 16 h; DNA damage induced by 5-fluorouridine; Potency, µM (titrated, usually from 46.1 µM), without a hit: at the top dose activity change, negative = inhibition, actives largely listed as inhibitors; 2.3% of 330,000 active; further: potency means the concentration at half of the fitted maximal effect; nearly all actives have a fitted effect of over 55% in size
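Step one: seed 2,000 cells per well. Step two: pin-transfer compound or DMSO alongside 5-fluorouridine. Step three: incubate 16 hr, 37 °C, 5% CO2. Step four: add ONE-Glo, wait 30 min, read luminescence.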
IL1B secr inh – inflammasome signaling inhibition, IL-1 beta readout; activity change, % at 57.5 µM; 4.7% of 360,000 active; THP-1 LPS/ATP IL-1B secretion, AlphaLISA, 16 h; stronger effect = lower value; in the data active means activity change below about -50%; inconclusive means mostly about -30% to -49%
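THP-1 cells pretreated 1 hr with compounds (up to 57.5 uM final), then stimulated with LPS (250 ng/mL final) plus ATP (1.25 mM final); secreted IL-1B measured by AlphaLISA after 16 hr, decreased signal indicating inhibition.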
* marks the source's active call; other numbers are inactive results; ? = inconclusive; / = no result shown; [ ] = dose if it differs, or a comment. An excerpt weighted towards active compounds, which were near 19% of everything screened. Unless noted, the call rests on the fitted dose curve; in most records, active means well fitted curve in the direction sought with a large enough effect; inconclusive means small, poorly fitted or top-dose-only effect, or another doubt; inactive means no such curve, though single readings can be large; an effect the other way counts as inactive or inconclusive. Unless noted, on the % scale 0 is the no-effect control and ±100 the full control effect.

SMILES	DT40 TDP1 no CPT	TDP1 cell CPT	HT1080-NT tox	HT1080 IDH1KD tx	ELG1 repair inh	IL1B secr inh
O=S1(=O)c2c(F)cccc2O[C@@H](COCc2ccccc2)CN1CCc1ccc(F)cc1	?	?	-1%	4%	/	16
Cc1cc(C(=O)O)ccc1-n1c(C)cc(/C=C(/C#N)C(=O)Nc2ccccc2)c1C	-34%	-27%	-8%	-18%	1%	-66*
CCCCc1ccc(NC(=S)Nc2ccc(Nc3ccc(OC)cc3)cc2)cc1	21µM*	18µM*	-8%	?	?	0
O=C(NCCCc1nc2ccccc2n1Cc1ccc(Cl)cc1Cl)c1ccco1	?	23µM*	/	/	/	/
O=C(COC(=O)c1ncc(Cl)c(Cl)c1Cl)NCCc1ccccc1	0%	-2%	9%	2%	10%	-29
Cc1nn(-c2ccccc2)c(N)c1N=Nc1ccc2ccccc2c1	?	-8%	-9%	-9%	?	-1
Cn1c(C(=O)NCCCN2CCOCC2)cc2c(=O)n(C)c3ccccc3c21	?	-14%	-2%	-4%	?	-4
Cc1cccc(-n2ncc3c2CCCC3NC(=O)c2ccncc2)c1C (stereo not given)	0.23µM*	-7%	0%	-9%	/	18
COc1cccc(N/C(SCc2cccc([N+](=O)[O-])c2)=C(/C#N)C(N)=O)c1	?	?	?	16µM*	?	-102*
O=C1CN(C(=O)c2cc(Br)c(Br)s2)c2ccccc2N1	13µM*	?	?	21µM*	?	19
COc1ccc(NC(=O)Nc2cccc(C(F)(F)F)c2)cn1	21µM*	?	?	?	?	?
CC(C)C(=O)N1CCC1(C)C(=O)Nc1ccc2cn[nH]c2c1 (stereo not given)	-2%	-9%	2%	0%	/	2
CCOCCOC(=O)C1=C(C)NC2=C(C(=O)CC(c3cccs3)C2)C1c1ccsc1 (stereo not given)	?	?	?	-28%	?	-20
c1ccc2c(c1)ncn2CCCOc1ccc2c(c1)CCC2	21µM*	?	?	?	-2%	-53*
COc1ccc(F)cc1C(=O)C1CCCN(Cc2cccn2-c2ccccn2)C1 (stereo not given)	16µM*	?	?	?	-22%	-17
O=C(NCCc1ccc2c(c1)OCCO2)c1cc(S(=O)(=O)N2CCCC2)ccc1Cl	?	18µM*	10%	-1%	-29%	11
O=C(NC(=S)Nc1nc2c(s1)CCCC2)c1ccc(C(=O)c2ccccc2)cc1	-6%	5%	8%	-1%	?	0
Cc1ccc(F)cc1NC(=O)Cn1c(C)cc(C)c(C#N)c1=O	2%	21µM*	/	/	/	/
Cn1cc(CN(C(=O)Nc2ccc(Cl)c(Cl)c2)C2CCCCC2)c2ccccc21	4.1µM*	2.3µM*	/	/	/	/
Cc1cc(F)ccc1C(O)c1ncc(-c2ccc(Oc3ccccc3)cc2)[nH]1 (stereo not given)	?	21µM*	?	?	/	1
O=C1NCCN(CC2CCN(CCc3ccc(Cl)c(Cl)c3)CC2)C1=O	-11%	1%	-4%	1%	/	-15
CC(C)(C)C(=O)CN1C2=NCCCN2c2ccccc21	9%	-1%	6%	9%	-17%	-7
